Pf Dd2 growth: qHTS Primary assay for Inhibitors of Plasmodium falciparum Dd2 growth in vitro | P. falciparum Dd2 growth, SYBR Green, 72 h | Potency, µM (series often up to 28.9 µM), actives largely listed as inhibitors | hit rate 4.3% among 120,000 | AID 1347417, 2020; active = well fitted inhibition curve with a large enough effect; also: nearly all actives have a fitted effect of over 65% in size
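Readout: SYBR Green fluorescence, 485 nm excitation, 535 nm emission, after ~16 h lysis at 37C. Before that, Dd2-infected red cells (2.5% hematocrit) grew 72 h with compound, 29 uM top final concentration.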
A number is an active result; 0 = inactive; ! = not confirmed by another sample; [ ] = remark or other dose. This is one part of a sample in which hits are shown more often than they occur.

SMILES	Pf Dd2 growth
O=C1OCC2(CCN(Cc3ccccc3O)C2)N1Cc1ccccc1 (stereo unspecified)	10µM
COc1ccc(-c2nnc(SCC(=O)NC3CCCCC3)nc2-c2ccc(OC)cc2)cc1	0
CN1C[C@H](NC2CCOCC2)CCC[C@@H](C(=O)NC2CC2)CC1=O	0
O=C(c1coc2ccccc12)N1CCN(Cc2cnc[nH]2)CC(O)C1 (stereo unspecified)	0
O=C(O)CCCC(=O)N1C[C@@H](C(=O)O)[C@H](c2ccc3c(c2)OCO3)C1	0
CC1=C[C@@H](CNS(=O)(=O)c2ccc(C)cc2)[C@H](C(C)C)C[C@H]1CC(=O)N(C)Cc1cccnc1	13µM
O=C(NC1CCN(c2cc(-c3cccs3)[nH]n2)CC1)c1cccc(F)c1	0
O=C(c1nnc(CNCCN2CCCC2)n1-c1ccccc1)N1CCC[C@@H]1C(c1ccccc1)c1ccccc1	0
COc1cccc(CNC(=O)c2cnc3cc(C)nn3c2)c1	0
CCOc1ccc(C(=O)N2CCC3(CC2)C(=O)N(C)c2ccccc23)cc1OCC	13µM
c1ccc2c(-c3nc4ccncc4[nH]3)c[nH]c2c1	12.6µM!
O=C1NC(=NC2CCCC2)C2(CCN(CC3CC3)C2)N1c1cccnc1 (stereo unspecified)	0
CC(C)CC(=O)N1CCC(Oc2ccccc2)C1 (stereo unspecified)	0
O=C(Nc1cccc(Cl)c1)N1CC(n2cc(COc3ccccc3)nn2)C1	7.9µM
CCC(=O)N1CCC2(CC1)CC(N1CCCCC1)CCO2 (stereo unspecified)	0
O=C(O)c1ccc(CN2C[C@H](O)C[C@H]2c2nc(-c3ccncc3)no2)cc1	0
Cc1c(CO)cccc1NC(=O)c1ccc(CN2CCCC(C)C2)cc1 (stereo unspecified)	0
CCc1ccc(NC(=O)c2ccc(F)c(S(=O)(=O)N3CCC(C)CC3)c2)cc1	0
Cc1noc(C)c1C(=O)N1Cc2ccccc2CC2(CCCCN2C)C1 (stereo unspecified)	0
CCC(=O)NC[C@H]1O[C@H](Cc2cc(COc3ccccc3)on2)CC[C@@H]1O	0
O=C(c1ccncc1)N1CCC(Oc2ccccc2-c2nc(-c3ccccc3)no2)C1 (stereo unspecified)	0
CNc1ccc(-c2noc([C@@H]3CCCN3Cc3cnc4ccccc4c3)n2)cn1	0
CCCCN(CC)CCNC(=O)C1CCCN(S(=O)(=O)c2cccc3nsnc23)C1 (stereo unspecified)	0
CC(C)NC(=O)C[C@@H]1C[C@H]2O[C@H](CNC(=O)N3CCOCC3)[C@@H](O)[C@H]2O1	0
COc1ccc(CNC(=O)CSc2ncc3c(n2)-c2ccc(Cl)cc2N(Cc2ccccc2)S3(=O)=O)cc1	0
SMILES	Pf Dd2 growth
CN(C)C[C@@H]1CN(C)C[C@H]1NS(=O)(=O)c1ccc(Br)cc1	1.78µM
C[C@H]1CCCN1C(=O)c1nnc(COc2ccc(C#N)cc2)n1-c1ccccc1	0
CC(=O)NC1(C)CCN(Cc2cccc(-c3cccc(Cl)c3)c2)C1 (stereo unspecified)	0
Cc1noc(-c2cn(C3CCN(C(=O)c4cccn4C)C3)nn2)n1 (stereo unspecified)	0
CCOC(=O)c1c(C)n(-c2ccccc2)c2ccc(OC(=O)c3c(F)cccc3F)cc12	0
Cc1c(C(=O)N2CCC3(CC2)Nc2ccccc2NC3=O)cnc2ccnn12	0
COc1ccc(F)c(-c2nc(CN3CCN(S(N)(=O)=O)CC3)c(C)o2)c1	0
CN(C)C(=O)c1cc(-c2ccc(S(C)(=O)=O)cc2)c2cnn(C)c2n1	0
Cc1ccc(S(=O)(=O)Nc2nc3n(n2)C(c2ccccc2Cl)C=C(c2ccccc2)N3)cc1 (stereo unspecified)	0
O=C([C@@H]1C[C@H](Oc2cccnc2)CN1C(=O)Cc1ccccc1)N1CCCC1	0
CCc1n[nH]c(CC2CCN(C(=O)Cc3cccc(F)c3)CC2)n1	0
O=C(NC1CCc2nn(CC3CC3)c(=O)n2CC1)c1ccc2cc[nH]c2c1 (stereo unspecified)	0
CCOc1ccc2nc(N3CCC(C(=O)Nc4ccc(Br)cc4F)CC3)sc2c1	0
COc1ccc2c(c1)c(=O)c(S(=O)(=O)c1ccc(Cl)cc1)cn2Cc1cc(C)ccc1C	11.2µM
Cc1ccc(-c2nnc(SCCOc3ccccc3)o2)cc1	0
COc1cccc(OCc2nc(C(=O)N3CC4C[C@@H]5CC3C[C@H](C4)C5)co2)c1	10µM
COc1ccc(-c2noc([C@@H]3C[C@@H](O)CN3Cc3cccnc3)n2)cc1	0
Cn1cccc1C(=O)NC1CCc2nn(C)c(=O)n2CC1 (stereo unspecified)	0
CCC(=O)N1CCc2cc(CNS(=O)(=O)c3cccs3)ccc21	0
OC1(CN2CCN(c3nccs3)CC2)CCCNC1 (stereo unspecified)	0
O[C@H]1CC[C@@H](Cc2cc(-c3ccc(F)cc3)on2)O[C@@H]1CNC1CCNCC1	0
COc1ccc(OC)c(C(=O)CN2C(=O)N(c3cc(C)cc(C)c3)S(=O)(=O)c3ccccc32)c1	10µM
CC(C)CC(=O)N1C[C@@H]2CCCN3CCC[C@@H]([C@H]23)[C@H]1CCCC(=O)NCC1CC1	0
CN(Cc1cnccn1)C(=O)CC(c1ccccc1)c1ccccc1Cl (stereo unspecified)	0
O=C(Nc1cccc(-c2cccc(Cl)c2)c1)C1CCN(Cc2cccc(O)c2)CC1	4µM
SMILES	Pf Dd2 growth
Cc1ccc(-n2nc(C)c([C@H]3C=C[C@@H](OC(=O)Nc4cccc(F)c4)C3)c2C)cc1Cl	11µM
CC(=O)NC1(C)CN(Cc2ccc(-c3cccc(C(F)(F)F)c3)s2)C1	7.08µM
COc1ccc(CN2COc3ccc4c(-c5ccccc5)cc(=O)oc4c3C2)cc1	1.1µM
COCCC1(NC(=O)C2CC2)CCN(S(=O)(=O)c2ccccc2)CC1	0
O=C(NCc1cccnc1Oc1ccccc1)c1ccncc1	0
CCOc1ccc(NC(=O)CSc2nc(-c3cccc(Cl)c3)nc3c2Cc2c(CO)cnc(C)c2O3)cc1	0
C[C@@H]1C(=O)O[C@H]2[C@H]1CC[C@@]1(C)Cc3sc(NC(=O)COCC(=O)O)nc3[C@@H](C)[C@H]21	0
O=C(c1cccnc1)N1CCCCC1c1noc(COc2ccc(F)cc2)n1 (stereo unspecified)	0
O=c1c(S(=O)(=O)c2ccccc2)cn(Cc2ccccc2)c2cc(N3CCOCC3)c(F)cc12	8.9µM
COc1ccc(C(=O)N2CCC3(CC2)C(=NC2CCCCC2)NC(=O)N3c2cc(F)cc(F)c2)cc1	0
Cc1cccc(C)c1CN1CCC2(Cc3ccccc3CNC2=O)C1 (stereo unspecified)	0
COC(C)(C)C(=O)N1CCN(c2nc(-c3ccccc3)nc3c2CCC3)CC1	0
CC(C)C[C@@H]1N[C@H](C(=O)O)Cc2cn(Cc3ccncc3)c3cccc1c23	0
Cc1cccc(CN2CCCCC23Cc2ccccc2CNC3=O)n1 (stereo unspecified)	10µM
Cc1cc(C)c(C(=O)O)c(N2CCC3(CC2)C(C(=O)O)CC(=O)N3C)n1 (stereo unspecified)	0
Cc1ccc(C(=O)N2C[C@@H](Oc3ccccc3)C[C@H]2C(=O)N2CCOCC2)cn1	0

Compound activity as filed in PubChem BioAssay.
